From PubChem BioAssay AID1259412 (Laboratorio de Genomica e Expressao (LGE), UNICAMP, 2018)

Assay: AOX inhibitors, oxygen consumption, profiling panel (AID 1259412);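 as to growth (% of control): growth monitored over 72 h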
Conditions: AOX-dependent respiration, O2 uptake; measured here: growth, AOX-dependent treatment condition; at 500 µM; stronger effect = lower value

Compound | growth (% of control) [%]
O=C(Nc1cccc(NC(=O)c2cccc(Cl)c2)c1)c1cccc(Cl)c1 | 90.7
Cc1cccc(C(=O)Nc2ccc(N3CCOCC3)cc2)c1 | 91
NC(=O)c1ccccc1NC(=O)c1ccccc1I | 93.3
COc1cccc(C(=O)Nc2cccc(F)c2)c1 | 7.84
O=C(Nc1cccc(F)c1)c1cccc(I)c1 | 64.5
O=C(Nc1ccc(N2CCOCC2)cc1)c1cccc(Br)c1 | 76.7
N#Cc1cccc(C(=O)Nc2ccccc2)c1 | 58.9
O=C(Nc1cccc(NC(=O)c2cccc(I)c2)c1)c1cccc(I)c1 | 107
COc1cccc(C(=O)Nc2cccc(OCc3ccccc3)c2)c1 | 105
Cc1cccc(C(=O)Nc2ccccc2C(N)=O)c1 | 74.2
O=C(Nc1ccccc1)c1cccc(I)c1 | 67.8
NC(=O)c1ccccc1NC(=O)c1cccc(Br)c1 | 97.2
COc1cc(NC(=O)c2cccc(C#N)c2)cc(OC)c1OC | 89.6
O=C(Nc1cccc(C(F)(F)F)c1)c1cccc(Cl)c1 | 37.9
COc1cccc(C(=O)Nc2ccc(N3CCOCC3)cc2)c1 | 86.1

Same assay, conditions: AOX-dependent respiration, O2 uptake; measured here: growth, control condition; at 500 µM

Compound | growth (% of control) [%]
O=C(Nc1cccc(C(F)(F)F)c1)c1cccc(F)c1 | 35.2
N#Cc1cccc(C(=O)Nc2cccc(Br)c2)c1 | 89.7
O=C(Nc1cccc(I)c1)c1cccc(I)c1 | 90.6
O=C(Nc1cccc(I)c1)c1cccc(Cl)c1 | 82.8
O=C(Nc1cccc(NC(=O)c2ccccc2)c1)c1ccccc1 | 103
COc1cc(NC(=O)c2cccc(F)c2)cc(OC)c1OC | 80.8
COc1cccc(C(=O)Nc2ccccc2)c1 | 60.4
COc1cccc(C(=O)Nc2cccc(Br)c2)c1 | 92
O=C(Nc1cccc(F)c1)c1cccc(Cl)c1 | 70.3
O=C(Nc1cccc([N+](=O)[O-])c1)c1cccc(Cl)c1 | 90.6
O=C(Nc1cccc(C(F)(F)F)c1)c1ccccc1 | 71.4
N#Cc1cccc(C(=O)Nc2ccc(N3CCOCC3)cc2)c1 | 92.2
Nc1cccc(S(=O)(=O)c2cccc(NC(=O)c3ccccc3)c2)c1 | 84.2
N#Cc1cccc(C(=O)Nc2cccc(Cl)c2)c1 | 87.1
COc1cc(NC(=O)c2cccc(Br)c2)cc(OC)c1OC | 84.3
O=C(Nc1cccc(Cl)c1)c1ccccc1 | 118
N#Cc1cccc(C(=O)Nc2cccc([N+](=O)[O-])c2)c1 | 101
Cc1cccc(C(=O)Nc2cccc(Br)c2)c1 | 101
O=C(Nc1cccc(C(F)(F)F)c1)c1cccc(I)c1 | 83.8

Compound | growth (% of control) [%]
O=C(Nc1cccc(F)c1)c1ccccc1 | 92.8
O=C(Nc1cccc(F)c1)c1cccc(Br)c1 | 88
Cc1cccc(C(=O)Nc2ccccc2)c1 | 83.2
O=C(NCc1ccc2c(c1)OCO2)c1cccc(Br)c1 | 82.8
O=C(Nc1cccc(NC(=O)c2cccc(Cl)c2)c1)c1cccc(Cl)c1 | 114
Cc1cccc(C(=O)Nc2ccc(N3CCOCC3)cc2)c1 | 96
NC(=O)c1ccccc1NC(=O)c1ccccc1I | 82.7
COc1cccc(C(=O)Nc2cccc(F)c2)c1 | 32.6
O=C(Nc1cccc(F)c1)c1cccc(I)c1 | 86.5
O=C(Nc1ccc(N2CCOCC2)cc1)c1cccc(Br)c1 | 92.2
N#Cc1cccc(C(=O)Nc2ccccc2)c1 | 89.5
O=C(Nc1cccc(NC(=O)c2cccc(I)c2)c1)c1cccc(I)c1 | 116
COc1cccc(C(=O)Nc2cccc(OCc3ccccc3)c2)c1 | 86.7
Cc1cccc(C(=O)Nc2ccccc2C(N)=O)c1 | 73.9
O=C(Nc1ccccc1)c1cccc(I)c1 | 86.4
NC(=O)c1ccccc1NC(=O)c1cccc(Br)c1 | 80.6
COc1cc(NC(=O)c2cccc(C#N)c2)cc(OC)c1OC | 90.9
O=C(Nc1cccc(C(F)(F)F)c1)c1cccc(Cl)c1 | 93.2
COc1cccc(C(=O)Nc2ccc(N3CCOCC3)cc2)c1 | 86.6

Same assay, conditions: AOX-dependent respiration, measured here: O2 uptake, control condition (no AOX), at 500 µM, stronger effect = lower value

Compound | O2 uptake (% of control) [%]
O=C(Nc1cccc(C(F)(F)F)c1)c1cccc(F)c1 | 83
N#Cc1cccc(C(=O)Nc2cccc(Br)c2)c1 | 82.6
O=C(Nc1cccc(I)c1)c1cccc(I)c1 | 96.7
O=C(Nc1cccc(I)c1)c1cccc(Cl)c1 | 88.3
O=C(Nc1cccc(NC(=O)c2ccccc2)c1)c1ccccc1 | 92.6
COc1cc(NC(=O)c2cccc(F)c2)cc(OC)c1OC | 93.1
COc1cccc(C(=O)Nc2ccccc2)c1 | 95.1
COc1cccc(C(=O)Nc2cccc(Br)c2)c1 | 85.8
O=C(Nc1cccc(F)c1)c1cccc(Cl)c1 | 77.2
O=C(Nc1cccc([N+](=O)[O-])c1)c1cccc(Cl)c1 | 93
O=C(Nc1cccc(C(F)(F)F)c1)c1ccccc1 | 84
N#Cc1cccc(C(=O)Nc2ccc(N3CCOCC3)cc2)c1 | 105
Nc1cccc(S(=O)(=O)c2cccc(NC(=O)c3ccccc3)c2)c1 | 112
N#Cc1cccc(C(=O)Nc2cccc(Cl)c2)c1 | 87.4
COc1cc(NC(=O)c2cccc(Br)c2)cc(OC)c1OC | 90
O=C(Nc1cccc(Cl)c1)c1ccccc1 | 88
N#Cc1cccc(C(=O)Nc2cccc([N+](=O)[O-])c2)c1 | 110
Cc1cccc(C(=O)Nc2cccc(Br)c2)c1 | 90.2
O=C(Nc1cccc(C(F)(F)F)c1)c1cccc(I)c1 | 82.2

Compound | O2 uptake (% of control) [%]
O=C(Nc1cccc(F)c1)c1ccccc1 | 102
O=C(Nc1cccc(F)c1)c1cccc(Br)c1 | 73.7
Cc1cccc(C(=O)Nc2ccccc2)c1 | 103
O=C(NCc1ccc2c(c1)OCO2)c1cccc(Br)c1 | 94.7
O=C(Nc1cccc(NC(=O)c2cccc(Cl)c2)c1)c1cccc(Cl)c1 | 97.7
Cc1cccc(C(=O)Nc2ccc(N3CCOCC3)cc2)c1 | 96.2
NC(=O)c1ccccc1NC(=O)c1ccccc1I | 112
COc1cccc(C(=O)Nc2cccc(F)c2)c1 | 79.2
O=C(Nc1cccc(F)c1)c1cccc(I)c1 | 76
O=C(Nc1ccc(N2CCOCC2)cc1)c1cccc(Br)c1 | 100
N#Cc1cccc(C(=O)Nc2ccccc2)c1 | 105
O=C(Nc1cccc(NC(=O)c2cccc(I)c2)c1)c1cccc(I)c1 | 106
COc1cccc(C(=O)Nc2cccc(OCc3ccccc3)c2)c1 | 91.3
Cc1cccc(C(=O)Nc2ccccc2C(N)=O)c1 | 92.4
O=C(Nc1ccccc1)c1cccc(I)c1 | 87.7
NC(=O)c1ccccc1NC(=O)c1cccc(Br)c1 | 80.8
COc1cc(NC(=O)c2cccc(C#N)c2)cc(OC)c1OC | 104
O=C(Nc1cccc(C(F)(F)F)c1)c1cccc(Cl)c1 | 93.2
COc1cccc(C(=O)Nc2ccc(N3CCOCC3)cc2)c1 | 102
